# Test results taken from PubChem BioAssay (Tox21).
# Values joined by “and” are separate entries in the source; they are usually repeats but may differ in a detail not shown here. Identical values can stand only once. Records with an inconclusive call do not appear. Where a call stands in place of a potency, no number is given. The source holds several records for some structures; these can differ, active in one and inactive in another. Active and inactive are the calls of the source. Unless noted, calls follow the shape of the dose curve; as a rule, active = well fitted curve in the direction sought with a large enough effect in the repeat runs; inconclusive = weak or mixed curves; inactive = no such curve, though single readings can be large; an effect the other way counts as inactive or inconclusive.
# Legend:
# [1] = qHTS assay to identify small molecule antagonists of the thyroid receptor (TR) signaling pathway - cell viability counter screen (AID 743064); also: nearly all actives have a fitted effect of over 50% in size; also: potency is read from the fitted curve at half-maximal effect
# Summary of the method: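 CellTiter-Fluor readout, 30 min at 37 °C/5% CO2, following 23.5 h incubation of GH3.TRE-Luc cells with test compound and 1 nM T3 (final).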
# [2] = qHTS assay to identify small molecule antagonists of the thyroid receptor (TR) signaling pathway (AID 743065); also: series mostly up to about 70 µM; nearly all actives have a fitted effect of over 55% in size
# Summary of the method: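 GH3.TRE-Luc rat pituitary cells (two TREs driving luciferase) were dosed with compound, then stimulated with 1 nM T3 (final) for 23.5 h at 37 C. ONE-Glo luminescence was the read-out, with CellTiter-Fluor fluorescence as the cytotoxicity counter-screen.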
# [3] = system: thyroid hormone receptor (rat, GH3 cells); test: qHTS assay to identify small molecule agonists of the thyroid receptor (TR) signaling pathway (AID 743066; calls by dose curve)
# [4] = molecular target: Estrogen receptor (Homo sapiens) (UniProt P03372); test: qHTS assay to identify small molecule antagonists of the estrogen receptor alpha (ER-alpha) signaling pathway (AID 743069; active = well fitted curve in the direction sought with a large enough effect in the signal ratio in the repeat runs, not every such curve was filed as active; the % refers to the signal ratio)
# Sequence of Estrogen receptor (Homo sapiens) (P03372 whole entry, looked up): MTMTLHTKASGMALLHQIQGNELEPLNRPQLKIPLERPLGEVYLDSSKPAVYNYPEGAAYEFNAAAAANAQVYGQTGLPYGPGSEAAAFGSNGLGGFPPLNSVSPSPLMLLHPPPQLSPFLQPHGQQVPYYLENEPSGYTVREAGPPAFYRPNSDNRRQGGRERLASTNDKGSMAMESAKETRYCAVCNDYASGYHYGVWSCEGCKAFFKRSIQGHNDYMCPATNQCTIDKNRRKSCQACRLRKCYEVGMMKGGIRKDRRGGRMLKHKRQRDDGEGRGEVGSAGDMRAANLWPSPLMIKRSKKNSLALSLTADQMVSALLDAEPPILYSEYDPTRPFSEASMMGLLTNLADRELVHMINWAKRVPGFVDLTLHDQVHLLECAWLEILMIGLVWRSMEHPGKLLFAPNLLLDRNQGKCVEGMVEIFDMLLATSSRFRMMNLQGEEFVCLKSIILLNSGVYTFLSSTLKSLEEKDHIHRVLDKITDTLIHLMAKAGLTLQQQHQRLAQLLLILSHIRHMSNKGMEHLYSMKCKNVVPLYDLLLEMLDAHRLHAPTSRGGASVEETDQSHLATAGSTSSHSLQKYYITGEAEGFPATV
# Summary of the method: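 Reporter cells (ER-alpha-bla, HEK293 background) are conditioned overnight in stripped-serum medium (2% charcoal-stripped FBS). Compound and 17beta-estradiol exposure runs 18 hr at 37C, 5% CO2.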
# [5] = qHTS assay to identify small molecule antagonists of the estrogen receptor alpha (ER-alpha) signaling pathway - cell viability counter screen (AID 743074; calls by dose curve;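 also: HEK293 cells carrying ER-alpha-UAS-bla reporter stimulated with 17beta-estradiol; nearly all actives have a fitted effect of over 45% in size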)
# [6] = molecular target: Estrogen receptor (Homo sapiens) (UniProt P03372); test: qHTS assay to identify small molecule agonists of the estrogen receptor alpha (ER-alpha) signaling pathway (AID 743075; calls by dose curve;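 also: HEK293 GripTite cells with ER-alpha and UAS-driven beta-lactamase reporter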; also: potency is read from the fitted curve at half-maximal effect)
# [7] = molecular target: Estrogen receptor (Homo sapiens) (UniProt P03372); test: qHTS assay to identify small molecule agonists of the estrogen receptor alpha (ER-alpha) signaling pathway using the BG1 cell line (AID 743079); also: nearly all actives have a fitted effect of over 20% in size; also: potency is read from the fitted curve at half-maximal effect
# [8] = qHTS assay to identify small molecule antagonists of the estrogen receptor alpha (ER-alpha) signaling pathway using the BG1 cell line (AID 743080; calls by dose curve; also: series mostly up to about 70 µM; nearly all actives have a fitted effect of over 25% in size)
# Summary of the method: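 Antagonist mode: compounds in DMSO were pinned onto BG1-Luc-4E2 cells alongside 17beta-estradiol agonist, incubated 21.5 h, and ERE-driven luciferase measured with ONE-Glo. Cytotoxicity was multiplexed using CellTiter-Fluor fluorescence.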
# [9] = qHTS assay to identify small molecule antagonists of the estrogen receptor alpha (ER-alpha) signaling pathway using the BG1 cell line - cell viability counter screen (AID 743081);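 also: compound given together with 17beta-estradiol as the ER stimulus; nearly all actives have a fitted effect of over 45% in size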; also: potency is read from the fitted curve at half-maximal effect
# Aromatase (Homo sapiens) = Aromatase (Homo sapiens) (UniProt P11511); test: qHTS assay to identify aromatase inhibitors (AID 743083); also: series mostly up to about 70 µM; nearly all actives have a fitted effect of over 55% in size
# Sequence of Aromatase (Homo sapiens) (P11511 whole entry, looked up): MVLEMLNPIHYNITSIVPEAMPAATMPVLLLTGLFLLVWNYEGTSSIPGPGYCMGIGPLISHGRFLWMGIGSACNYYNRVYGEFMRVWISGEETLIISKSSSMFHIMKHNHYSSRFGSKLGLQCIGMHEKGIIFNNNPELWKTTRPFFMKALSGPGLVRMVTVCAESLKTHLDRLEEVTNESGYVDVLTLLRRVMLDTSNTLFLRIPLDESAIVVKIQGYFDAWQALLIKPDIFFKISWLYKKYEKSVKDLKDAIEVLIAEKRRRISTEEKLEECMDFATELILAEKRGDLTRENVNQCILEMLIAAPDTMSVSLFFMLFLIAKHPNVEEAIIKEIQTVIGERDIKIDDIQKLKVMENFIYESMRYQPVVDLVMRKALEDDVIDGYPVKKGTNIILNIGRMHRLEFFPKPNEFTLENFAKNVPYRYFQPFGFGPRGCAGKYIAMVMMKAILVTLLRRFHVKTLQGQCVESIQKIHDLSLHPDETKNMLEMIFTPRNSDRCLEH
# [10] = qHTS assay to identify aromatase inhibitors - cell viability counter screen (AID 743084);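 also: cells stimulated with testosterone during compound exposure; nearly all actives have a fitted effect of over 55% in size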; also: potency is read from the fitted curve at half-maximal effect
# [11] = qHTS assay to identify small molecule that activate the aryl hydrocarbon receptor (AhR) signaling pathway - cell viability counter screen (AID 743086); also: nearly all actives have a fitted effect of over 45% in size; also: potency is read from the fitted curve at half-maximal effect
# Summary of the method: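 HepG2-AhR-luc (HG2L7.5c1) cells, 4000/well, treated 24 h at 37 C with compound; viability measured as CellTiter-Fluor fluorescence after 30 min in the same wells as the luciferase read.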
# [12] = molecular target: Peroxisome proliferator-activated receptor gamma (Homo sapiens) (UniProt P37231); test: qHTS assay to identify small molecule antagonists of the peroxisome proliferator-activated receptor gamma (PPARg) signaling pathway (AID 743191; calls by dose curve; also: series mostly up to about 63 µM; nearly all actives have a fitted effect of over 30% in size)
# Sequence of Peroxisome proliferator-activated receptor gamma (Homo sapiens) (P37231 whole entry, looked up): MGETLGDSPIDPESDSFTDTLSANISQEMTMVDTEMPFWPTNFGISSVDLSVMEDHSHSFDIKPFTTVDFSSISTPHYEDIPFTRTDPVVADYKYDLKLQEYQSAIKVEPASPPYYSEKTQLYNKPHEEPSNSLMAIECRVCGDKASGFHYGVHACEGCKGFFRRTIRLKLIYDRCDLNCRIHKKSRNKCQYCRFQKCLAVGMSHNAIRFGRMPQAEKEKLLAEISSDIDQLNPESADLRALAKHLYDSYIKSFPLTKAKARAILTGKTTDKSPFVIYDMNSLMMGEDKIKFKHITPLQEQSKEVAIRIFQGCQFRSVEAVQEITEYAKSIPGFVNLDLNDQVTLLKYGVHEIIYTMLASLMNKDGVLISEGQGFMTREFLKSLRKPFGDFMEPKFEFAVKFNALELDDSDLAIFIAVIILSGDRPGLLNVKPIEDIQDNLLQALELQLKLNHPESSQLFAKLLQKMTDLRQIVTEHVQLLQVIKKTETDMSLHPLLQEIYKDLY
# Summary of the method: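 GeneBLAzer PPARg UAS-bla HEK293H cells, 5 h post-plating, exposed to compounds 17 h at 37C. LiveBLAzer B/G FRET substrate added for 1 h at room temperature; beta-lactamase reporter read by fluorescence intensity.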
# [13] = qHTS assay to identify small molecule antagonists of the peroxisome proliferator-activated receptor gamma (PPARg) signaling pathway - cell viability counter screen (AID 743194); also: nearly all actives have a fitted effect of over 55% in size
# Summary of the method: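 Cytotoxicity counter screen in PPARg-bla HEK293H cells, same wells as reporter assay. Compounds plus 50 nM rosiglitazone (final) for 17 h at 37 C, then viability read by CellTiter-Glo luminescence.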
# [14] = qHTS assay for small molecule agonists of the antioxidant response element (ARE) signaling pathway - cell viability counter screen (AID 743203; calls by dose curve; also: nearly all actives have a fitted effect of over 55% in size)
# Summary of the method: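 Seeded at 2,000 cells/well, ARE-bla HepG2 cells were incubated 5 hrs before compound addition. After 16 hrs of treatment at 37C with 5% CO2, CellTiter-Glo reagent was added and luminescence read 30 min later.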
# [15] = qHTS assay for small molecule activators of the heat shock response signaling pathway (AID 743210; active = well fitted activation curve with a large enough effect in the signal ratio in the repeat runs, with a control signal flat, not every such curve was filed as active; the % refers to the signal ratio;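 also: HeLa cells with beta-lactamase reporter driven by heat shock elements; series mostly up to about 63 µM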)
# Summary of the method: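 Quantitative high-throughput format using an engineered HeLa line in which heat shock response elements drive beta-lactamase; after 5 h with compound, cells received a B/G FRET substrate and fluorescence was read.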
# [16] = molecular target: Aryl hydrocarbon receptor (Homo sapiens) (UniProt P35869); test: qHTS assay to identify small molecule that activate the aryl hydrocarbon receptor (AhR) signaling pathway (AID 743085); also: nearly all actives have a fitted effect of over 15% in size; also: potency is read from the fitted curve at half-maximal effect;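 as to activation: HG2L7.5c1 human HepG2 liver cells with stably integrated DRE-driven firefly reporter; series mostly up to about 70 µM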
# Sequence of Aryl hydrocarbon receptor (Homo sapiens) (P35869 whole entry, looked up): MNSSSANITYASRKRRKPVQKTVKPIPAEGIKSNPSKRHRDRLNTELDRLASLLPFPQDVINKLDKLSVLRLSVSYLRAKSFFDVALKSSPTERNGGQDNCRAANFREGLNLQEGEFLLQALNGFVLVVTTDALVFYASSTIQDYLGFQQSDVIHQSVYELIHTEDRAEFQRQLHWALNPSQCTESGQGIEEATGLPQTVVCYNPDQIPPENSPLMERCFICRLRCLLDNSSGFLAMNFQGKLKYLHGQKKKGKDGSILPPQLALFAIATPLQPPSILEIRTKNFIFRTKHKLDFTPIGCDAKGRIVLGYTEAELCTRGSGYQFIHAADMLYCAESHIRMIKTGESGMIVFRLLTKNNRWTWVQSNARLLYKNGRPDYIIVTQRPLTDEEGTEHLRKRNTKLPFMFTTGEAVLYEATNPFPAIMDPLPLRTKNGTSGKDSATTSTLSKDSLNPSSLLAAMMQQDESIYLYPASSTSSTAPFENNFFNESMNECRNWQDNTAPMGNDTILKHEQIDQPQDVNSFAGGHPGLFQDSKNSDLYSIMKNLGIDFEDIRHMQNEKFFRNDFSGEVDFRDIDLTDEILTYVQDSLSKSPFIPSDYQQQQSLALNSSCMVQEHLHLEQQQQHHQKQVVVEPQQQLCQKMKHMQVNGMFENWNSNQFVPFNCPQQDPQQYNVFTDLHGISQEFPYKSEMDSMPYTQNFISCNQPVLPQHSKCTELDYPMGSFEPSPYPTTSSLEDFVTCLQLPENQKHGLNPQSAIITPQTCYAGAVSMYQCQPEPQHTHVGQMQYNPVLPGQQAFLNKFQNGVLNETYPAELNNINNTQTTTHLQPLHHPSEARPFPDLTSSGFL
# Summary of the method: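 Stably transfected human liver carcinoma cells (HG2L7.5c1; 20 DRE-firefly luciferase) were incubated 5 h, dosed, and kept 24 h at 37C. Agonism was scored from increased luciferase luminescence.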
# [17] = qHTS assay for small molecule agonists of the antioxidant response element (ARE) signaling pathway (AID 743202; active = well fitted activation curve with a large enough effect in the signal ratio in the repeat runs, not every such curve was filed as active; the % refers to the signal ratio)
# Summary of the method: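 Agonist mode reporter screen: HepG2 cells with ARE-controlled beta-lactamase are incubated with test compounds for 16 h at 37 C, and beta-lactamase activity is measured as fluorescence of cleaved B/G FRET substrate.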
# [18] = qHTS assay for small molecule activators of the heat shock response signaling pathway - cell viability counter screen (AID 743209); also: nearly all actives have a fitted effect of over 50% in size
# Summary of the method: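 First, HSE-bla HeLa cells were seeded at 1500 cells/well and kept overnight at 37 C. Next, compounds were pinned in and incubated 5 h. After the FRET substrate step, CellTiter-Glo was added and luminescence read 30 min later.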
# [19] = molecular target: Peroxisome proliferator-activated receptor gamma (Homo sapiens) (UniProt P37231); test: qHTS assay to identify small molecule agonists of the peroxisome proliferator-activated receptor gamma (PPARg) signaling pathway (AID 743094; active = well fitted activation curve with a large enough effect in the signal ratio in the repeat runs, not every such curve was filed as active; the % refers to the signal ratio)
# Summary of the method: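 Quantitative HTS agonist mode: stable HEK293H line with UAS-beta-lactamase reporter under PPARg control, 17 h compound exposure at 37C, fluorescence after 1 h FRET substrate loading at room temperature.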
SMILES,Potency [1],Potency [2],outcome [3],Potency [4],outcome [5],Potency [6],Potency [7],outcome [8],Potency [9],Potency (Aromatase (Homo sapiens)),Potency [10],Potency [11],outcome [12],outcome [13],Potency [14],outcome [15],Potency [16],Potency [17],outcome [18],outcome [19]
CC(=O)CC(C)(C)O,inactive,inactive,inactive,inactive,inactive,inactive,inactive,inactive,inactive,inactive,inactive,inactive,inactive,inactive,inactive,inactive,,,,
O=S(=O)(O)c1ccc(N=Nc2c(O)ccc3cc(S(=O)(=O)O)ccc23)cc1,30.8 µM (active) and 27.3 µM (active),inactive,inactive,inactive,inactive,inactive,inactive,inactive,27.4 µM (active) and 27.3 µM (active),inactive,15.4 µM (active) and 19.3 µM (active),13.7 µM (active) and 8.63 µM (active),,inactive,inactive,,inactive,inactive,inactive,
CC(=O)OCc1ccco1,inactive,inactive,inactive,inactive,inactive,inactive,inactive,,inactive,inactive,inactive,inactive,inactive,inactive,inactive,inactive,inactive,inactive,inactive,inactive
OC1C(O)C(O)C(O)C(O)C1O (stereo not drawn),inactive,inactive,inactive,inactive,inactive,inactive,inactive,inactive,inactive,inactive,inactive,inactive,inactive,inactive,inactive,inactive,inactive,inactive,,inactive
O=C(O)c1cc2ccccc2cc1O,inactive,inactive,inactive,inactive,inactive,inactive and 49 µM [activator] (active),54.1 µM (active) and 48.6 µM (active),inactive,inactive,inactive,inactive,inactive,inactive,inactive,inactive,,60.7 µM (active) and 30.6 µM (active),inactive,inactive,inactive
CCCCCCCO,inactive,inactive,inactive,inactive,inactive,inactive,inactive,inactive,inactive,inactive,inactive,inactive,inactive,inactive,inactive,,inactive,,inactive,inactive
CC1(C)S[C@@H]2[C@H](NC(=O)COc3ccccc3)C(=O)N2[C@H]1C(=O)O,inactive,inactive,inactive,inactive,inactive,inactive,inactive,inactive,inactive,inactive,inactive,inactive,inactive,inactive,inactive,inactive,inactive,inactive,inactive,inactive
CC(C)(C)c1cc(Cc2cc(C(C)(C)C)c(O)c(C(C)(C)C)c2)cc(C(C)(C)C)c1O,inactive,inactive,inactive,inactive,inactive,inactive,inactive,,inactive,inactive,inactive,inactive,inactive,inactive,inactive,inactive,inactive,inactive,,inactive
CCCCCCCCCCCCCCCCO,inactive,inactive,inactive,inactive,inactive,inactive,inactive,inactive,inactive,inactive,inactive,inactive,inactive,inactive,inactive,,inactive,,inactive,inactive
O=C1CCCC1,inactive,inactive,inactive,inactive,inactive,inactive,inactive,inactive,inactive,inactive,inactive,inactive,inactive,inactive,inactive,,inactive,,inactive,inactive
COCCCN,inactive,inactive,inactive,inactive,inactive,inactive,inactive,inactive,inactive,inactive,inactive,inactive,,inactive,inactive,,,inactive,inactive,
CCCCCCCCCCO,inactive,inactive,inactive,inactive,inactive,inactive,inactive,,inactive,inactive,inactive,inactive,inactive,inactive,inactive,inactive,inactive,inactive,,inactive
CCNc1cccc(C)c1,inactive,inactive,inactive,inactive,inactive,inactive,inactive,,inactive,inactive,inactive,inactive,inactive,,inactive,inactive,inactive,inactive,inactive,inactive
C[Si]1(C)O[Si](C)(C)O[Si](C)(C)O[Si](C)(C)O1,inactive,inactive,inactive,inactive,inactive,inactive,inactive,,inactive,inactive,inactive,inactive,,inactive,inactive,inactive,inactive,inactive,inactive,inactive
CCCCC(C=O)CC (stereo not drawn),inactive,inactive,inactive,inactive,inactive,inactive,inactive,inactive,inactive,inactive,inactive,inactive,inactive,inactive,inactive,,inactive,,inactive,inactive
CC(=O)CCC=C(C)C,inactive,inactive,inactive,inactive,inactive,inactive,inactive,inactive,inactive,inactive,inactive,inactive,inactive,inactive,inactive,,inactive,inactive,,inactive
